Data reported in PMC12820563, “FoxP3 forms a head-to-head dimer in vivo and stabilizes its multimerization on adjacent microsatellites”.
The full ranking holds about 16,000 sequences; the median of “rpm ratio (pull-down/input)” is about 0.5, and the highest 2% start at about 5.5. What follows is part of a selection rich in the highest values, with near analogues and random picks from the rest.

Target: T1, MBP-FoxP3dN (Mus musculus, UniProt Q99JB6 188-423)
T1 sequence: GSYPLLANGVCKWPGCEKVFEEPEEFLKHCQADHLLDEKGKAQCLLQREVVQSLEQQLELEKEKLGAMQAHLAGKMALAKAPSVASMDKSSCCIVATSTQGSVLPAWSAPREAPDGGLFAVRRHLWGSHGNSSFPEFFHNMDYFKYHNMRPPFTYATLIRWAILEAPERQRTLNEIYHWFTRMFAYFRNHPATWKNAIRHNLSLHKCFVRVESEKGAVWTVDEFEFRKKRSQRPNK
Assay: PD-seq (MBP pull-down with sequencing); 20 mM Tris-HCl pH 7.5, 100 mM NaCl, 1.5 mM MgCl2, 0.4 uM protein, 0.1 uM dsDNA library, 30 min, room temperature, amylose pull-down; high values mean tight binding
Conditions: protein: recombinant; tags: His6-MBP; chain copies: 2; dsDNA, one strand shown
Outline: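 In Tris pH 7.5 buffer with NaCl and MgCl2, 0.4 µM His6-MBP-tagged mouse FoxP3 or FoxP1 fragment lacking the N-terminus, from E. coli, met 0.1 µM Klenow-filled double-stranded degenerate DNA library for 30 min at room temperature. Three washes on amylose resin followed capture of the complexes, then proteinase K release of DNA, PCR barcoding and Illumina sequencing. Binding is taken as pooled-replicate reads-per-million enrichment of pull-down relative to input.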

In order of rising binding signal:
1. GATGATTGTTCTCCCAGCTGATGAATTTAACGAGTCGAGTAAACAAATTTTCCTAATCTTTCTGTTCAAGCGCCATCTAC  0.208 RPM ratio (pull-down/input)
2. GATGATTGTTCTCCCAGCTGATGAATTTAATCAATCGAGTAAACAAATTTTCCTAATCTTTCTGTTCAAGCGCCATCTAC  0.269 RPM ratio (pull-down/input)
3. GATGATTGTTCTCCCAGCTGATGAATTGTCCCGCTCGAGTAAACAAATTTTCCTAATCTTTCTGTTCAAGCGCCATCTAC  0.272 RPM ratio (pull-down/input)
4. GATGATTGTTCTCCCAGCTGATGAATTACCCATGTCGAGTAAACAAATTTTCCTAATCTTTCTGTTCAAGCGCCATCTAC  0.294 RPM ratio (pull-down/input)
5. GATGATTGTTCTCCCAGCTGATGAATTAAGTCCGTCGAGTAAACAAATTTTCCTAATCTTTCTGTTCAAGCGCCATCTAC  0.307 RPM ratio (pull-down/input)
6. GATGATTGTTCTCCCAGCTGATGAATTGCCCGAATCGAGTAAACAAATTTTCCTAATCTTTCTGTTCAAGCGCCATCTAC  0.311 RPM ratio (pull-down/input)
7. GATGATTGTTCTCCCAGCTGATGAATTACTCCACTCGAGTAAACAAATTTTCCTAATCTTTCTGTTCAAGCGCCATCTAC  0.339 RPM ratio (pull-down/input)
8. GATGATTGTTCTCCCAGCTGATGAATTGGAACTCTCGAGTAAACAAATTTTCCTAATCTTTCTGTTCAAGCGCCATCTAC  0.343 RPM ratio (pull-down/input)
9. GATGATTGTTCTCCCAGCTGATGAATTGCTCAGATCGAGTAAACAAATTTTCCTAATCTTTCTGTTCAAGCGCCATCTAC  0.345 RPM ratio (pull-down/input)
10. GATGATTGTTCTCCCAGCTGATGAATTTGGTCCGTCGAGTAAACAAATTTTCCTAATCTTTCTGTTCAAGCGCCATCTAC  0.363 RPM ratio (pull-down/input)
11. GATGATTGTTCTCCCAGCTGATGAATTACTTTCTTCGAGTAAACAAATTTTCCTAATCTTTCTGTTCAAGCGCCATCTAC  0.388 RPM ratio (pull-down/input)
12. GATGATTGTTCTCCCAGCTGATGAATTCCTTTGGTCGAGTAAACAAATTTTCCTAATCTTTCTGTTCAAGCGCCATCTAC  0.395 RPM ratio (pull-down/input)
13. GATGATTGTTCTCCCAGCTGATGAATTAGAGATGTCGAGTAAACAAATTTTCCTAATCTTTCTGTTCAAGCGCCATCTAC  0.424 RPM ratio (pull-down/input)
14. GATGATTGTTCTCCCAGCTGATGAATTTTAGGCCTCGAGTAAACAAATTTTCCTAATCTTTCTGTTCAAGCGCCATCTAC  0.444 RPM ratio (pull-down/input)
15. GATGATTGTTCTCCCAGCTGATGAATTCTAAGTGTCGAGTAAACAAATTTTCCTAATCTTTCTGTTCAAGCGCCATCTAC  0.48 RPM ratio (pull-down/input)
16. GATGATTGTTCTCCCAGCTGATGAATTCTTTGCGTCGAGTAAACAAATTTTCCTAATCTTTCTGTTCAAGCGCCATCTAC  0.489 RPM ratio (pull-down/input)
17. GATGATTGTTCTCCCAGCTGATGAATTTTACGCCTCGAGTAAACAAATTTTCCTAATCTTTCTGTTCAAGCGCCATCTAC  0.506 RPM ratio (pull-down/input)
18. GATGATTGTTCTCCCAGCTGATGAATTAACAATGTCGAGTAAACAAATTTTCCTAATCTTTCTGTTCAAGCGCCATCTAC  0.512 RPM ratio (pull-down/input)
19. GATGATTGTTCTCCCAGCTGATGAATTTTTTGCGTCGAGTAAACAAATTTTCCTAATCTTTCTGTTCAAGCGCCATCTAC  0.525 RPM ratio (pull-down/input)
20. GATGATTGTTCTCCCAGCTGATGAATTAGGCAAATCGAGTAAACAAATTTTCCTAATCTTTCTGTTCAAGCGCCATCTAC  0.601 RPM ratio (pull-down/input)
21. GATGATTGTTCTCCCAGCTGATGAATTCTTGTCATCGAGTAAACAAATTTTCCTAATCTTTCTGTTCAAGCGCCATCTAC  0.625 RPM ratio (pull-down/input)
22. GATGATTGTTCTCCCAGCTGATGAATTAGCTGCTTCGAGTAAACAAATTTTCCTAATCTTTCTGTTCAAGCGCCATCTAC  0.674 RPM ratio (pull-down/input)
23. GATGATTGTTCTCCCAGCTGATGAATTGTACGTATCGAGTAAACAAATTTTCCTAATCTTTCTGTTCAAGCGCCATCTAC  0.769 RPM ratio (pull-down/input)
24. GATGATTGTTCTCCCAGCTGATGAATTGACACATTCGAGTAAACAAATTTTCCTAATCTTTCTGTTCAAGCGCCATCTAC  0.772 RPM ratio (pull-down/input)
25. GATGATTGTTCTCCCAGCTGATGAATTTACGCACTCGAGTAAACAAATTTTCCTAATCTTTCTGTTCAAGCGCCATCTAC  0.784 RPM ratio (pull-down/input)
26. GATGATTGTTCTCCCAGCTGATGAATTACGCAAATCGAGTAAACAAATTTTCCTAATCTTTCTGTTCAAGCGCCATCTAC  0.792 RPM ratio (pull-down/input)
27. GATGATTGTTCTCCCAGCTGATGAATTCGGCACTTCGAGTAAACAAATTTTCCTAATCTTTCTGTTCAAGCGCCATCTAC  0.811 RPM ratio (pull-down/input)
28. GATGATTGTTCTCCCAGCTGATGAATTCTACGCATCGAGTAAACAAATTTTCCTAATCTTTCTGTTCAAGCGCCATCTAC  0.854 RPM ratio (pull-down/input)
29. GATGATTGTTCTCCCAGCTGATGAATTGCTACCATCGAGTAAACAAATTTTCCTAATCTTTCTGTTCAAGCGCCATCTAC  0.894 RPM ratio (pull-down/input)
30. GATGATTGTTCTCCCAGCTGATGAATTAGGTAGTTCGAGTAAACAAATTTTCCTAATCTTTCTGTTCAAGCGCCATCTAC  0.919 RPM ratio (pull-down/input)
31. GATGATTGTTCTCCCAGCTGATGAATTACAACTCTCGAGTAAACAAATTTTCCTAATCTTTCTGTTCAAGCGCCATCTAC  0.948 RPM ratio (pull-down/input)
32. GATGATTGTTCTCCCAGCTGATGAATTTTACGCATCGAGTAAACAAATTTTCCTAATCTTTCTGTTCAAGCGCCATCTAC  1.01 RPM ratio (pull-down/input)
33. GATGATTGTTCTCCCAGCTGATGAATTGCGATGGTCGAGTAAACAAATTTTCCTAATCTTTCTGTTCAAGCGCCATCTAC  1.01 RPM ratio (pull-down/input)
34. GATGATTGTTCTCCCAGCTGATGAATTGCTGCACTCGAGTAAACAAATTTTCCTAATCTTTCTGTTCAAGCGCCATCTAC  1.03 RPM ratio (pull-down/input)
35. GATGATTGTTCTCCCAGCTGATGAATTACGCTGTTCGAGTAAACAAATTTTCCTAATCTTTCTGTTCAAGCGCCATCTAC  1.09 RPM ratio (pull-down/input)
36. GATGATTGTTCTCCCAGCTGATGAATTTCATTGGTCGAGTAAACAAATTTTCCTAATCTTTCTGTTCAAGCGCCATCTAC  1.11 RPM ratio (pull-down/input)
37. GATGATTGTTCTCCCAGCTGATGAATTAGGCAGCTCGAGTAAACAAATTTTCCTAATCTTTCTGTTCAAGCGCCATCTAC  1.13 RPM ratio (pull-down/input)
38. GATGATTGTTCTCCCAGCTGATGAATTACGGCCATCGAGTAAACAAATTTTCCTAATCTTTCTGTTCAAGCGCCATCTAC  1.15 RPM ratio (pull-down/input)
39. GATGATTGTTCTCCCAGCTGATGAATTCGTGGTTTCGAGTAAACAAATTTTCCTAATCTTTCTGTTCAAGCGCCATCTAC  1.35 RPM ratio (pull-down/input)
40. GATGATTGTTCTCCCAGCTGATGAATTAGGCGCCTCGAGTAAACAAATTTTCCTAATCTTTCTGTTCAAGCGCCATCTAC  1.35 RPM ratio (pull-down/input)
41. GATGATTGTTCTCCCAGCTGATGAATTACGCGCATCGAGTAAACAAATTTTCCTAATCTTTCTGTTCAAGCGCCATCTAC  1.54 RPM ratio (pull-down/input)
42. GATGATTGTTCTCCCAGCTGATGAATTACGCGCCTCGAGTAAACAAATTTTCCTAATCTTTCTGTTCAAGCGCCATCTAC  1.67 RPM ratio (pull-down/input)
43. GATGATTGTTCTCCCAGCTGATGAATTACGCAGCTCGAGTAAACAAATTTTCCTAATCTTTCTGTTCAAGCGCCATCTAC  1.78 RPM ratio (pull-down/input)
44. GATGATTGTTCTCCCAGCTGATGAATTGCTTATGTCGAGTAAACAAATTTTCCTAATCTTTCTGTTCAAGCGCCATCTAC  1.87 RPM ratio (pull-down/input)
45. GATGATTGTTCTCCCAGCTGATGAATTTGCGTCGTCGAGTAAACAAATTTTCCTAATCTTTCTGTTCAAGCGCCATCTAC  2.28 RPM ratio (pull-down/input)
46. GATGATTGTTCTCCCAGCTGATGAATTAGATGTGTCGAGTAAACAAATTTTCCTAATCTTTCTGTTCAAGCGCCATCTAC  2.71 RPM ratio (pull-down/input)
47. GATGATTGTTCTCCCAGCTGATGAATTTTGCGCGTCGAGTAAACAAATTTTCCTAATCTTTCTGTTCAAGCGCCATCTAC  3.39 RPM ratio (pull-down/input)
48. GATGATTGTTCTCCCAGCTGATGAATTACGCCATTCGAGTAAACAAATTTTCCTAATCTTTCTGTTCAAGCGCCATCTAC  5.04 RPM ratio (pull-down/input)
49. GATGATTGTTCTCCCAGCTGATGAATTAGGGCATTCGAGTAAACAAATTTTCCTAATCTTTCTGTTCAAGCGCCATCTAC  5.05 RPM ratio (pull-down/input)
50. GATGATTGTTCTCCCAGCTGATGAATTTAGGCATTCGAGTAAACAAATTTTCCTAATCTTTCTGTTCAAGCGCCATCTAC  5.38 RPM ratio (pull-down/input)
51. GATGATTGTTCTCCCAGCTGATGAATTACGCCTGTCGAGTAAACAAATTTTCCTAATCTTTCTGTTCAAGCGCCATCTAC  5.4 RPM ratio (pull-down/input)
52. GATGATTGTTCTCCCAGCTGATGAATTAGGCCTCTCGAGTAAACAAATTTTCCTAATCTTTCTGTTCAAGCGCCATCTAC  5.5 RPM ratio (pull-down/input)
53. GATGATTGTTCTCCCAGCTGATGAATTACGCCTCTCGAGTAAACAAATTTTCCTAATCTTTCTGTTCAAGCGCCATCTAC  5.99 RPM ratio (pull-down/input)
54. GATGATTGTTCTCCCAGCTGATGAATTACGCAACTCGAGTAAACAAATTTTCCTAATCTTTCTGTTCAAGCGCCATCTAC  6.03 RPM ratio (pull-down/input)
55. GATGATTGTTCTCCCAGCTGATGAATTACGCATGTCGAGTAAACAAATTTTCCTAATCTTTCTGTTCAAGCGCCATCTAC  6.15 RPM ratio (pull-down/input)
56. GATGATTGTTCTCCCAGCTGATGAATTACGCCACTCGAGTAAACAAATTTTCCTAATCTTTCTGTTCAAGCGCCATCTAC  6.17 RPM ratio (pull-down/input)
57. GATGATTGTTCTCCCAGCTGATGAATTAGGCATTTCGAGTAAACAAATTTTCCTAATCTTTCTGTTCAAGCGCCATCTAC  6.35 RPM ratio (pull-down/input)
58. GATGATTGTTCTCCCAGCTGATGAATTTACGCATTCGAGTAAACAAATTTTCCTAATCTTTCTGTTCAAGCGCCATCTAC  6.38 RPM ratio (pull-down/input)
59. GATGATTGTTCTCCCAGCTGATGAATTGTTTGCGTCGAGTAAACAAATTTTCCTAATCTTTCTGTTCAAGCGCCATCTAC  6.41 RPM ratio (pull-down/input)
60. GATGATTGTTCTCCCAGCTGATGAATTACGCATTTCGAGTAAACAAATTTTCCTAATCTTTCTGTTCAAGCGCCATCTAC  6.65 RPM ratio (pull-down/input)
61. GATGATTGTTCTCCCAGCTGATGAATTTGTTGCGTCGAGTAAACAAATTTTCCTAATCTTTCTGTTCAAGCGCCATCTAC  6.75 RPM ratio (pull-down/input)
62. GATGATTGTTCTCCCAGCTGATGAATTAGGCATCTCGAGTAAACAAATTTTCCTAATCTTTCTGTTCAAGCGCCATCTAC  6.82 RPM ratio (pull-down/input)
63. GATGATTGTTCTCCCAGCTGATGAATTACGCATCTCGAGTAAACAAATTTTCCTAATCTTTCTGTTCAAGCGCCATCTAC  7.33 RPM ratio (pull-down/input)
